# Records with an inconclusive call do not appear. A call without a number means that no potency is given here. Activity calls are given as the source filed them. Unless noted, calls come from the whole dose curve.
# Assays:
# [1] = qHTS profiling for inhibitors of Plasmodium falciparum (3D7) proliferation (AID 743322);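 note: infected erythrocytes exposed to compound for 72 h before lysis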; conditions: P. falciparum 3D7 proliferation; at 28.7 µM (top of the series)
# Procedure, shortened: (§1)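 Parasite DNA was quantified by SYBR Green I fluorescence (ex 485, em 535 nm) after overnight lysis in saponin/Triton buffer at room temperature. Cultures at 0.3% parasitemia and 2.5% hematocrit were first exposed to compound for 72 h at 37 C; signals were normalised to artemisinin (0.29 uM) and vehicle wells.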
# [2] = qHTS profiling for inhibitors of Plasmodium falciparum (DD2) proliferation (AID 743323; call rule not given here); conditions: lower = more inhibition; at 28.7 µM (top of the series)
# Procedure, shortened: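 Parasite proliferation measured via DNA-dye fluorescence, as uninfected erythrocytes lack DNA. Cultures at 0.3% parasitemia and 2.5% hematocrit incubated 72 h with compound; signal scaled between vehicle and 0.29 uM artemisinin wells.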
# [3] = qHTS profiling for inhibitors of Plasmodium falciparum (HB3) proliferation (AID 743324; active = well fitted curve in the direction sought with a large enough effect; an effect the other way counts as inactive or inconclusive); conditions: Plasmodium falciparum HB3 blood-stage proliferation; at 28.7 µM (top of the series)
# Procedure, shortened: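 SYBR Green fluorescence (485 ex/535 em) of lysed cultures, incubated overnight at room temperature in the dark, quantifies parasite DNA. Infected erythrocytes at 0.3% parasitemia and 2.5% hematocrit were exposed 72 h; values normalized to DMSO and 0.29 uM artemisinin controls.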
# [4] = qHTS profiling of the MIPE4 collection as inhibitors of Plasmodium falciparum (3D7) proliferation (AID 743344; call rule not given here); conditions: P. falciparum 3D7 in erythrocytes, SYBR Green DNA fluorescence, 72 h; at 28.5 µM (top of the series) unless noted
# Procedure, shortened: as §1
# [5] = qHTS profiling of the MIPE4 collection as inhibitors of Plasmodium falciparum (DD2) proliferation (AID 743345; call rule not given here); conditions: P. falciparum Dd2 in erythrocytes, SYBR Green DNA, 72 h; at 28.5 µM (top of the series) unless noted
# Procedure, shortened: as §1
# [6] = qHTS profiling of the MIPE4 collection as inhibitors of Plasmodium falciparum (DD2) proliferation (Rep 2) (AID 743346; call rule not given here); conditions: P. falciparum Dd2 in erythrocytes, SYBR Green DNA, 72 h; at 28.5 µM (top of the series) unless noted
# Procedure, shortened: as §1
# [7] = qHTS profiling of the MIPE4 collection as inhibitors of Plasmodium falciparum (HB3) proliferation (AID 743347; call rule not given here); conditions: P. falciparum HB3 in erythrocytes, SYBR Green DNA, 72 h; at 28.5 µM (top of the series) unless noted
# Procedure, shortened: as §1
# [8] = qHTS for Inhibitors of the Functional Ribonucleoprotein Complex (vRNP) of Lassa (LASV) Arenavirus: LASV Primary Screen - GLuc reporter signal (AID 1347082; calls by dose curve; tested in HEK293 reporter line; note: nearly all actives have a fitted effect of over 60% in size; note: potency is the fitted concentration of half-maximal effect)
# [9] = qHTS for Inhibitors of the Functional Ribonucleoprotein Complex (vRNP) of Lassa (LASV) Arenavirus: Viability assay - alamar blue signal for LASV Primary Screen (AID 1347083; calls by dose curve; tested in HEK293 reporter line; note: nearly all actives have a fitted effect of over 80% in size; note: potency is the fitted concentration of half-maximal effect)
# [10] = qHTS for Inhibitors of the Functional Ribonucleoprotein Complex (vRNP) of Lymphocytic Choriomeningitis Arenaviruses (LCMV): Viability assay - alamar blue signal for LCMV Primary Screen (AID 1347085; calls by dose curve; tested in HEK293 reporter line; note: nearly all actives have a fitted effect of over 80% in size; note: potency is the fitted concentration of half-maximal effect)
# [11] = molecular target: Nucleoprotein (Lymphocytic choriomeningitis virus (strain Armstrong)) (UniProt P09992); assay: qHTS for Inhibitors of the Functional Ribonucleoprotein Complex (vRNP) of Lymphocytic Choriomeningitis Arenaviruses (LCMV): LCMV Primary Screen - GLuc reporter signal (AID 1347086); note: nearly all actives have a fitted effect of over 70% in size; note: potency is the fitted concentration of half-maximal effect
# Chain of Nucleoprotein (Lymphocytic choriomeningitis virus (strain Armstrong)) (P09992 whole entry, looked up): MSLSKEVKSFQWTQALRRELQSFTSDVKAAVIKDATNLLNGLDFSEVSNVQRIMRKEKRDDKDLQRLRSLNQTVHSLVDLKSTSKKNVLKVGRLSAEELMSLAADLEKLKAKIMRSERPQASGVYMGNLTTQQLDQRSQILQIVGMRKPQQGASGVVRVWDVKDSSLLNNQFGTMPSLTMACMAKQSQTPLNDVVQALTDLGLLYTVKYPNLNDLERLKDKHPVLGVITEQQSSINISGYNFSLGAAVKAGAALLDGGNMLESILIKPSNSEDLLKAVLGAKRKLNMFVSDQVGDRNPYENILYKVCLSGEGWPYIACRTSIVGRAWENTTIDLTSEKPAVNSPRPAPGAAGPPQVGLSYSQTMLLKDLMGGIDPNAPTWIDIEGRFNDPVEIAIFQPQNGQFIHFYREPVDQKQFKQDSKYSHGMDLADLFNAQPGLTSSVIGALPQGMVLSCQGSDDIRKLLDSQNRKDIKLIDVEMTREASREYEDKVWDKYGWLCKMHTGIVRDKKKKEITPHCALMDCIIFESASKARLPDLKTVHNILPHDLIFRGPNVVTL
# [12] = molecular target: Cytochrome P450 3A4 (Homo sapiens) (UniProt P08684); assay: qHTS Assay for Activators of Cytochrome P450 3A4 (AID 885; active = well fitted curve in the direction sought with a large enough effect; an effect the other way counts as inactive or inconclusive; note: nearly all actives have a fitted effect of over 65% in size)
# Chain of Cytochrome P450 3A4 (Homo sapiens) (P08684 whole entry, looked up): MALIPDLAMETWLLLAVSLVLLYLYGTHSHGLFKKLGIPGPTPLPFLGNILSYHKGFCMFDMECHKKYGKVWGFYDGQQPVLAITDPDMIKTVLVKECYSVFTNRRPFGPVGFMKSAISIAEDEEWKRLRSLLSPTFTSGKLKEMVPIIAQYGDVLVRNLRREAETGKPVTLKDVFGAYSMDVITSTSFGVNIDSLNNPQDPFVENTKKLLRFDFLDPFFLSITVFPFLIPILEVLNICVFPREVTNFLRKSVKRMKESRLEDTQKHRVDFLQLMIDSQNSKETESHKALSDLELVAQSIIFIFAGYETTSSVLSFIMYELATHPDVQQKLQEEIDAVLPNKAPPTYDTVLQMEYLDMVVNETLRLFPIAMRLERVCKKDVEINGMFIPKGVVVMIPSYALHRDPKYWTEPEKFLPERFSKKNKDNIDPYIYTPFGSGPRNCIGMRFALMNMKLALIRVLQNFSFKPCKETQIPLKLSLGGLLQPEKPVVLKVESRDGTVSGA
# Procedure, shortened: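 Using 20nM recombinant human CYP3A4 in potassium phosphate (200mM), substrate Luciferin-PPXE at 25uM, luminescent luciferin detection followed a 60-min RT NADPH reaction; data scaled to 57 uM ketoconazole.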
# [13] = qHTS assay for small molecule agonists of the antioxidant response element (ARE) signaling pathway (AID 651741; active = well fitted activation curve with a large enough effect in the signal ratio; the % refers to the signal ratio)
# Procedure, shortened: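 Stably integrated ARE-beta-lactamase reporter HepG2 cells; 16 h compound incubation, 37 C; LiveBLAzer FRET substrate 2 h at room temperature; fluorescence intensity.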
# [14] = molecular target: Peroxisome proliferator-activated receptor delta (Homo sapiens) (UniProt Q03181); assay: qHTS assay for small molecule agonists of peroxisome proliferator-activated receptor delta signaling (AID 588534)
# Chain of Peroxisome proliferator-activated receptor delta (Homo sapiens) (Q03181 whole entry, looked up): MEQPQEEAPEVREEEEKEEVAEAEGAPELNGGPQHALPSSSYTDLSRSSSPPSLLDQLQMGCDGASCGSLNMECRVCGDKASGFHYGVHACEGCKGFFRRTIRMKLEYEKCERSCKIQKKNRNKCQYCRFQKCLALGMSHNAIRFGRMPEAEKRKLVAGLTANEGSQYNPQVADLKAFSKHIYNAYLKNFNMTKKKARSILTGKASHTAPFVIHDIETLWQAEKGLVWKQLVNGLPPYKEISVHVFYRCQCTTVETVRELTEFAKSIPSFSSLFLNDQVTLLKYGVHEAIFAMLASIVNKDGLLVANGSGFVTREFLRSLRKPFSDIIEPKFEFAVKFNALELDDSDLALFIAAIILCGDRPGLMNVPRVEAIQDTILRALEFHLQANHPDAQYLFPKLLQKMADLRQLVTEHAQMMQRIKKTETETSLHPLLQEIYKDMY
# Procedure, shortened: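 Agonist-mode beta-lactamase reporter readout (CCF4 dye, 2 h at RT) after 18 h at 37 °C exposure to a titration; Hill-equation fitting gave EC50 and maximal response.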
# [15] = molecular target: Voltage-gated inwardly rectifying potassium channel KCNH2 (Homo sapiens) (UniProt Q12809); assay: qHTS Assay for Small Molecule Inhibitors of the Human hERG Channel Activity (AID 588834; active = well fitted curve in the direction sought with a large enough effect; an effect the other way counts as inactive or inconclusive;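 note: top concentration of the series differs between compounds; lower thallium flux fluorescence means stronger hERG block; nearly all actives have a fitted effect of over 50% in size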)
# Chain of Voltage-gated inwardly rectifying potassium channel KCNH2 (Homo sapiens) (Q12809 whole entry, looked up): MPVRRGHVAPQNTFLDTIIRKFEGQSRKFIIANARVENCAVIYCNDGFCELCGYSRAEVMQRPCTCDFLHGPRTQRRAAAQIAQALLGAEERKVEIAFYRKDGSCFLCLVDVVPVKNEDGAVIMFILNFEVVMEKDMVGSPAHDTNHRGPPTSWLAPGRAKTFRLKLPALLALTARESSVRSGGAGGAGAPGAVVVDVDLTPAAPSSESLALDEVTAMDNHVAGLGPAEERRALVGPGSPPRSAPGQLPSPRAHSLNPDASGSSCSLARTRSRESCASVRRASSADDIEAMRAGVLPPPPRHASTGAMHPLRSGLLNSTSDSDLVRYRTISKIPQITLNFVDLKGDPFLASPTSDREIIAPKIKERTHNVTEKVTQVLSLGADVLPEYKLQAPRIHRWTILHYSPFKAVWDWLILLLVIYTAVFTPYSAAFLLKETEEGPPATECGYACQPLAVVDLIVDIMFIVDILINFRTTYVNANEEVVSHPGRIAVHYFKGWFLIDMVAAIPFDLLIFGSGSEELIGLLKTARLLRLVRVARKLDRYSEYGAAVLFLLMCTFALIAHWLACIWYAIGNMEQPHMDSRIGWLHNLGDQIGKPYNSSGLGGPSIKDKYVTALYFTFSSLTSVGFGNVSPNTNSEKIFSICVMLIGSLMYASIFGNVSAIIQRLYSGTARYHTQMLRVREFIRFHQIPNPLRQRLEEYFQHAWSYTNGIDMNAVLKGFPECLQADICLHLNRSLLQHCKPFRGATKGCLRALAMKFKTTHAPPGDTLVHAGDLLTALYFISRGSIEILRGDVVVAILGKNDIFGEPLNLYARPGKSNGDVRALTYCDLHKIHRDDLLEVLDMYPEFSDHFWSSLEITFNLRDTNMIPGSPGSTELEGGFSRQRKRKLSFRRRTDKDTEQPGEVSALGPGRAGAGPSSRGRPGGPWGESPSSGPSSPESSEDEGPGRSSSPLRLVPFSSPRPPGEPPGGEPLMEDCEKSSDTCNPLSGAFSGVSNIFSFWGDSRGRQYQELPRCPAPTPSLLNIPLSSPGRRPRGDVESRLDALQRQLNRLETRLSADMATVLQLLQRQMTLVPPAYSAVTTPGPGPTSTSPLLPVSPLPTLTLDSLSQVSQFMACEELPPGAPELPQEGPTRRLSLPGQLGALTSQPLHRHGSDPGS
# Procedure, shortened: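 Thallium-flux (FluxOR) read-out on FDSS: fluorescence read 10 s before and 2 min after stimulation buffer. hERG-BacMam-transduced U2OS cells, compound exposure about 10 min. AC50 by standard Hill equation.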
# [16] = molecular target: Luciferin 4-monooxygenase (Photinus pyralis) (UniProt P08659); assay: Biochemical firefly luciferase enzyme assay for NPC (AID 624030; active = well fitted curve in the direction sought with a large enough effect; an effect the other way counts as inactive or inconclusive;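 note: purified P. pyralis luciferase at 10 nM with luciferin and ATP substrate; nearly all actives have a fitted effect of over 70% in size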)
# Chain of Luciferin 4-monooxygenase (Photinus pyralis) (P08659 whole entry, looked up): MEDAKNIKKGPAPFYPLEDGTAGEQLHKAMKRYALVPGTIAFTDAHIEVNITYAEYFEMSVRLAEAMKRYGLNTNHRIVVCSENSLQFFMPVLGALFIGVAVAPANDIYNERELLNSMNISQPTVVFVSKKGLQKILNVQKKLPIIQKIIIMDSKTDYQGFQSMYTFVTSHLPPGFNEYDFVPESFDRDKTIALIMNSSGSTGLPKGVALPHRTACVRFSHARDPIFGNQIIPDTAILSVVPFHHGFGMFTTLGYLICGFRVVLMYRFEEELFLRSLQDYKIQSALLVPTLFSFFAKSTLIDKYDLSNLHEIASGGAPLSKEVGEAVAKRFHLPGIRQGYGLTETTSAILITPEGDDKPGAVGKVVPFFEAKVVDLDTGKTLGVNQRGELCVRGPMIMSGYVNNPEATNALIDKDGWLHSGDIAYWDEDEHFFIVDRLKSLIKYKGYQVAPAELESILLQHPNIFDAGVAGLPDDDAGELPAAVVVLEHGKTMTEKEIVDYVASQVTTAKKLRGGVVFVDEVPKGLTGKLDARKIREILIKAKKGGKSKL
# Procedure, shortened: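 Purified P. pyralis luciferase at 10 nM in 50 mM Tris Acetate (final), luminescence read within 5 minutes of enzyme addition to compounds. Activity normalised to PTC124 versus DMSO; concentration-response curves classed by r2, magnitude and activity.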
# [17] = molecular target: Ubiquitin carboxyl-terminal hydrolase 1 (Homo sapiens) (UniProt O94782); assay: Inhibitors of USP1/UAF1: Pilot qHTS (AID 504865; active = well fitted curve in the direction sought with a large enough effect; an effect the other way counts as inactive or inconclusive;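 note: rhodamine fluorescence freed from ubiquitin-rhodamine substrate followed over time; top concentration of the series differs between compounds; nearly all actives have a fitted effect of over 35% in size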)
# Chain of Ubiquitin carboxyl-terminal hydrolase 1 (Homo sapiens) (O94782 whole entry, looked up): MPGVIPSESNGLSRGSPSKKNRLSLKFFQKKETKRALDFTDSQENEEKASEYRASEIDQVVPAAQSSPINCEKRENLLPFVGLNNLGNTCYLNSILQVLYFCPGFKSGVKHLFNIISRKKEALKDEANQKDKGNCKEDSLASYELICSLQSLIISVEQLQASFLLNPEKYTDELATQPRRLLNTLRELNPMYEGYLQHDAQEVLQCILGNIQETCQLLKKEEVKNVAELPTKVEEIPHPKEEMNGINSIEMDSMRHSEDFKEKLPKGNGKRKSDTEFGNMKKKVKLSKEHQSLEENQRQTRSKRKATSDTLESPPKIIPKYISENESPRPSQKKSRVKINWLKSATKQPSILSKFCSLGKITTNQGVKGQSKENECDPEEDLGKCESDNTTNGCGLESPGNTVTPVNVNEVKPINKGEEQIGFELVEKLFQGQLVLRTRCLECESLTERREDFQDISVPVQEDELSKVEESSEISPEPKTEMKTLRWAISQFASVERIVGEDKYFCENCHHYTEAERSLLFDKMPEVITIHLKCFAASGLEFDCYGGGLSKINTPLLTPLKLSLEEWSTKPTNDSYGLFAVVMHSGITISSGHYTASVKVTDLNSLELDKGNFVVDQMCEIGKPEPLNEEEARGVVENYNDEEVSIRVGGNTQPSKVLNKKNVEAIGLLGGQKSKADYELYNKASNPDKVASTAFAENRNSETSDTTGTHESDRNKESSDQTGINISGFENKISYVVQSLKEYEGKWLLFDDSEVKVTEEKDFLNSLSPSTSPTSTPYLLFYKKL
# Procedure, shortened: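 1nM USP1/UAF1 + cpd, 15 min RT; start w/ Ub-Rho 150nM final; kinetic FL 480/540 nm, 6 reads q60 s. Buffer 50mM HEPES pH 7.8, 0.5mM EDTA, 1mM TCEP, 0.01% Tween-20, 0.1 mg/ml BSA.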
# [18] = S16 Schwann cell PMP22 intronic element beta-lactamase assay (AID 624044); note: potency is the fitted concentration of half-maximal effect; nearly all actives have a fitted effect of over 15% in size
# Procedure, shortened: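 Beta-lactamase reporter under a PMP22 intronic regulatory element in stable S16 rat Schwann cells; 24 h compound exposure. 460 nm blue signal normalized between DMSO (0%) and potassium clavulanate, with 535 nm FRET tracking viability; curves classed by r2 and response.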
# [19] = molecular target: Bile acid receptor (Homo sapiens) (UniProt Q96RI1); assay: qHTS assay for small molecule agonists of farnesoid X receptor signaling (AID 588527); conditions: HEK293T FXR-UAS-bla, beta-lactamase ratio, 16 h; activation: stronger effect = higher value
# Chain of Bile acid receptor (Homo sapiens) (Q96RI1 whole entry, looked up): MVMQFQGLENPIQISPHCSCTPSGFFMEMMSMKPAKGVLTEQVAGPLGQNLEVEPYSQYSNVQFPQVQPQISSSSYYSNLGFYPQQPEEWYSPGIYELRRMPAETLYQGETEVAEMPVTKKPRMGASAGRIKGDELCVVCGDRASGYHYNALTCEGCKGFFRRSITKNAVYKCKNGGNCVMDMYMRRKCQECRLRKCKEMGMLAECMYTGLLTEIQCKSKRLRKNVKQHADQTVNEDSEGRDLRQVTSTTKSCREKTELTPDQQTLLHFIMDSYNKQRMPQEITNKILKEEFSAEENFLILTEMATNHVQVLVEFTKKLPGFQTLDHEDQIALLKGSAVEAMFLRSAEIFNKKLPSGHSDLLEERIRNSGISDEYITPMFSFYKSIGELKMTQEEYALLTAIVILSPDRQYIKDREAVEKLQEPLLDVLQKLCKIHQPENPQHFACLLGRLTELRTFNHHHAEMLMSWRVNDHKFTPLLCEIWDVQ
# Procedure, shortened: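 Quantitative HTS used FXR-UAS-bla HEK293T cells with 16 h compound incubation at 37 C. EC50 values came from concentration-response curves normalized to chenodeoxycholic acid.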
# [20] = molecular target: DNA dC->dU-editing enzyme APOBEC-3G (Homo sapiens) (UniProt Q9HC16); assay: qHTS for inhibitors of Vif-A3G interactions: Validation (AID 588379; active = well fitted curve in the direction sought with a large enough effect; an effect the other way counts as inactive or inconclusive)
# Chain of DNA dC->dU-editing enzyme APOBEC-3G (Homo sapiens) (Q9HC16 whole entry, looked up): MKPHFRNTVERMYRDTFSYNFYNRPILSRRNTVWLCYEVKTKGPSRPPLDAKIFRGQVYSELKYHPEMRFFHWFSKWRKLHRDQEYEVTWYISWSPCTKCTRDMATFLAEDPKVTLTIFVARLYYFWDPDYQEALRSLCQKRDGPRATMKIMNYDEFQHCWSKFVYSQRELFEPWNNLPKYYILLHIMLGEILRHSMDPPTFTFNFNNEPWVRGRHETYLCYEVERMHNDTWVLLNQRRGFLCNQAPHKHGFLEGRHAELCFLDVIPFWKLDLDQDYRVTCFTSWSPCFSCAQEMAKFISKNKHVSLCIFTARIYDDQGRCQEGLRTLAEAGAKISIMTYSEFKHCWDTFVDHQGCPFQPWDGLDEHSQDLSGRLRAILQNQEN
# Procedure, shortened: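 Yellow fluorescence (Ex 488, Em 500-530) of Vif-coexpressing HeLa A3G-eYFP cells, scanned by Acumen cytometer, reports blocked A3G degradation. Cells plated at 700/well overnight at 37 deg C before compound addition, then a further overnight compound incubation at 37 deg C.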
smiles,measurement,setting,value
CC(=O)N(O)CCCP(=O)(O)O,remaining parasite growth % (stronger effect = lower value),[1],13.5%
same,"activity, percent of control",[2],10.8%
same,"remaining proliferation (% of control), lower = more inhibition",[3],8.45%
same,"parasite growth, % of DMSO control",[4],13.6%
same,"parasite growth remaining, % of DMSO control (lower = more inhibition)",[5],18.6%
same,"parasite growth, % of control (lower = inhibition)",[6],18.1%
same,"growth, % of control",[7],13%
same,Potency,[8],inactive
same,Potency,[9],inactive
same,Potency,[10],inactive
same,Potency,[11],inactive
O=C(C[C@@H]1NCCC[C@@H]1O)Cn1cnc2ccccc2c1=O,remaining parasite growth % (stronger effect = lower value),[1],-0.414%
same,"activity, percent of control",[2],-0.451%
same,"remaining proliferation (% of control), lower = more inhibition",[3],-0.569%
same,"parasite growth, % of DMSO control",[4],4.79%
same,"parasite growth remaining, % of DMSO control (lower = more inhibition)",[5],6.53%
same,"growth, % of control",[7],5.66%
same,Potency,[8],inactive
same,Potency,[9],inactive
same,Potency,[10],inactive
same,Potency,[11],inactive
C=CCOC(=O)c1ccccc1C(=O)OCC=C,Potency,[12],inactive
same,Potency,[13],inactive
same,Potency,[8],inactive
same,Potency,[9],inactive
same,Potency,[10],inactive
same,Potency,[11],inactive
CCCCCCC(=O)O,Potency,[14],inactive
same,Potency,[8],inactive
same,Potency,[9],inactive
same,Potency,[10],inactive
same,Potency,[11],inactive
CCC(=O)OCCc1ccccc1,Potency,[14],inactive
same,Potency,[8],inactive
same,Potency,[9],inactive
same,Potency,[10],inactive
same,Potency,[11],inactive
O=C(O)/C=C/C(=O)O,Potency,[15],inactive
same,Potency,[16],inactive
same,Potency,[8],inactive
same,Potency,[9],inactive
same,Potency,[10],inactive
same,Potency,[11],inactive
CC[C@H]1CN2CCc3cc(OC)c(OC)cc3[C@H]2C[C@@H]1C[C@@H]1NCCc2cc(OC)c(OC)cc21,Potency,[17],inactive
same,Potency,[18],562 nM (active)
same,Potency,[8],385 nM (active)
same,Potency,[9],432 nM (active)
same,Potency,[10],544 nM (active)
same,Potency,[11],432 nM (active)
C=CCCCCCCCCCCCC,Potency,[14],inactive
same,Potency,[8],inactive
same,Potency,[9],inactive
same,Potency,[10],inactive
same,Potency,[11],inactive
c1ccc(CSCc2ccccc2)cc1,Potency,[14],inactive
same,Potency,[8],inactive
same,Potency,[9],inactive
same,Potency,[10],inactive
same,Potency,[11],inactive
CCCCCC1CCC(=O)O1 (configuration not stated),activation,[19],0.301% (inactive)
same,Potency,[14],inactive
same,Potency,[8],inactive
same,Potency,[9],inactive
same,Potency,[10],inactive
same,Potency,[11],inactive
CC(=O)OC/C=C(\C)CCC=C(C)C,Potency,[14],inactive
same,Potency,[8],inactive
same,Potency,[9],inactive
same,Potency,[10],inactive
same,Potency,[11],inactive
C/C=C1/CN2CC[C@]34C(=C(C=O)[C@H]1C[C@@H]23)Nc1ccccc14,Potency,[17],inactive
same,Potency,[20],inactive
same,Potency,[8],inactive
same,Potency,[9],inactive
same,Potency,[10],inactive
same,Potency,[11],inactive
C[C@H]1[C@H](NC(=O)C(=NOC(C)(C)C(=O)O)c2csc(N)n2)C(=O)N1S(=O)(=O)O,"parasite growth, % of DMSO control",[4],97.7%
same,"parasite growth remaining, % of DMSO control (lower = more inhibition)",[5],91.7%
same,Potency,[8],inactive
same,Potency,[9],inactive
same,Potency,[10],inactive
same,Potency,[11],inactive
